# Literature values as cited in PubChem BioAssay AID977608.
# In all, about 4,300 compounds went through this assay and about 4,300 (100%) were called active. The limit is not given here; nearly all actives have IC50 up to about 1400 µM. So high a share suggests a set chosen from earlier hits. This is one part of the list. Positions of bridges follow the written chain, without caps; N, C: chain ends. Bridge positions count the residues as written; N and C are the ends. Non-standard residues stand in square brackets, D forms with d. Square brackets hold non-standard residues; d marks the D form. Residues, ends and D or L forms follow the SMILES beside them. Peptide text beside a SMILES is read from it. *: point of attachment. Phe(3,5-F2) = N[C@@H](Cc1cc(F)cc(F)c1)C(=O)O; Orn(CH(NH2)2) = NC(N)NCCC[C@H](N)C(=O)O; Pip(4S-Me) = C[C@H]1CCN[C@H](C(=O)O)C1; β3hR = N=C(N)NCCC[C@H](N)CC(=O)O; β3hE = N[C@@H](CCC(=O)O)CC(=O)O; β3hQ = NC(=O)CC[C@H](N)CC(=O)O; X1 = CC[C@H](C)C/C=C/C(=O)*; β3hD = NC(CC(=O)O)CC(=O)O; β3hA = C[C@H](N)CC(=O)O
# Test: literature IC50 values for PDB complexes, PDB-derived complexes (AID 977608)
# Settings: PDB protein-ligand complexes
compound,measurement,setting,value
CC[C@H](C)[C@H](NC(=O)C[C@H](CCC(=O)O)NC(=O)[C@H](CCC(=O)O)NC(=O)[C@H](C)N)C(=O)NCC(=O)N[C@@H](C)C(=O)N[C@@H](CCC(N)=O)CC(=O)N[C@@H](CC(C)C)C(=O)N[C@@H](CCCN=C(N)N)C(=O)N[C@@H](CCCN=C(N)N)CC(=O)N[C@@H](CCSC)C(=O)N[C@@H](C)C(=O)N[C@@H](CC(=O)O)C(=O)N[C@@H](CC(=O)O)CC(=O)N[C@@H](CC(C)C)C(=O)N[C@@H](CC(N)=O)C(=O)N[C@@H](C)CC(=O)N[C@@H](CCC(N)=O)C(=O)N[C@@H](Cc1ccc(O)cc1)C(=O)O (H-AE[β3hE]IGA[β3hQ]LR[β3hR]MAD[β3hD]LN[β3hA]QY-OH),IC50,"protein: fusion protein of mouse and human Mcl-1, PDB entry 4bpi",0.67 µM (active)
CC[C@H](C)[C@H](NC(=O)[C@H](C)N)C(=O)N[C@H](C)C(=O)N[C@@H](C)C(=O)N[C@@H](CCC(N)=O)CC(=O)N[C@@H](CC(C)C)C(=O)N[C@@H](CCCN=C(N)N)C(=O)N[C@@H](CCCN=C(N)N)CC(=O)N[C@@H](CCSC)C(=O)N[C@@H](C)C(=O)N[C@@H](CC(=O)O)C(=O)N[C@@H](CC(=O)O)CC(=O)N[C@@H](CC(C)C)C(=O)N[C@@H](CC(N)=O)C(=O)N[C@@H](C)CC(=O)N[C@@H](CCC(N)=O)C(=O)N[C@@H](Cc1ccc(O)cc1)C(=O)N[C@@H](CCC(=O)O)C(N)=O,IC50,"protein: fusion protein of mouse and human Mcl-1, PDB entry 4bpj",1 µM (active)
Nc1ncc2c(n1)-c1c([nH]c3ccc(Br)cc13)CCC2,IC50,"protein: Mitogen-activated protein kinase kinase kinase 14, PDB entry 4idt",0.1 µM (active)
N#CNC(=NCCCCCCOc1ccc(Cl)cc1)Nc1ccncc1,IC50,"protein: Human Nicotinamide Phosphoribosyltransferase, PDB entry 4o12",0.002 µM (active)
CCOc1ccc(C(=O)Nc2ccc(F)c([C@@]3(C)NC(N)OCC3(F)F)c2)nc1 (stereo partly specified),IC50,"protein: BETA-SECRETASE 2, PDB entry 3zlq",0.904 µM (active)
same,IC50,"protein: Beta-secretase 1, PDB entry 4j0t",0.184 µM (active)
CCOP(=O)(COc1ccc(CCc2cnc3c(c2)C(=O)N(C)c2cccnc2N3CC)cc1)OCC,IC50,"protein: Reverse transcriptase, PDB entry 4i7f",0.1 µM (active)
O=C(COc1ccccc1[P+](O)(O)O)Nc1ccccc1C(F)(F)F,IC50,"protein: 14-3-3 protein sigma, PDB entry 3t0l",30 µM (active)
O=C(COc1ccccc1[P+](O)(O)O)Nc1ccccc1Cl,IC50,"protein: 14-3-3 protein sigma, PDB entry 4dhr",27 µM (active)
O=C(COc1ccccc1[P+](O)(O)O)Nc1cc(C(F)(F)F)ccc1Cl,IC50,"protein: 14-3-3 protein sigma, PDB entry 4dhp",36 µM (active)
O=C(COc1ccccc1[P+](O)(O)O)Nc1cccc(Cl)c1Cl,IC50,"protein: 14-3-3 protein sigma, PDB entry 4dhu",5 µM (active)
N#Cc1c(F)cc(O)cc1SCCS(O)(O)O,IC50,"protein: M-phase inducer phosphatase 2 CDC25B, PDB entry 4wh9",1000 µM (active)
COc1cc2cc(c1)NC(=O)/C(C)=C/CC[C@H](OC(N)=O)[C@@H](OC(N)=O)/C(C)=C/[C@H](C)[C@@H](OC)[C@@H](OC)COC2,IC50,"protein: Heat shock protein HSP 90-alpha, PDB entry 4jql",1 µM (active)
CC[C@H](C)[C@@H]1NC(=O)[C@H](CC(=O)O)NC(=O)[C@@H](NC(=O)[C@H](CCC(=O)O)NC(=O)[C@H](CC(N)=O)NC(=O)CNC(=O)CN)CSSC[C@@H](C(=O)N[C@@H](Cc2ccccc2)C(=O)N[C@@H](CCC(=O)O)C(=O)N[C@@H](CCCNC(N)N)C(=O)N[C@@H](CC(C)C)C(=O)O)NC(=O)[C@H](CCC(=O)O)NC(=O)[C@H](Cc2c[nH]c3ccccc23)NC(=O)[C@H](CCC(=O)O)NC(=O)[C@H](Cc2c[nH]c3ccccc23)NC(=O)[C@H](CCSC)NC(=O)[C@H](CCCNC(N)N)NC(=O)[C@H](C)NC1=O (H-GGNECDIA[Orn(CH(NH2)2)]MWEWECFE[Orn(CH(NH2)2)]L-OH; disulfide 5-15),IC50,"protein: Vascular endothelial growth factor(VEGF), PDB entry 1kat",1 µM (active)
CSCC[C@H](NC(=O)[C@@H]1CSSC[C@H](NC(=O)[C@H](CC(N)=O)NC(=O)[C@@H](N)CCCNC(N)N)C(=O)N[C@@H](Cc2ccccc2)C(=O)N[C@@H](CCC(=O)O)C(=O)N[C@@H](CO)C(=O)N[C@@H](C(C)C)C(=O)N[C@@H](C)C(=O)N[C@@H](C)C(=O)N[C@@H](CC(C)C)C(=O)N[C@@H](CCCNC(N)N)C(=O)N[C@@H](CCCNC(N)N)C(=O)N1)C(=O)N[C@@H](Cc1ccc(O)cc1)C(=O)NCC(=O)O (H-[Orn(CH(NH2)2)]NCFESVAAL[Orn(CH(NH2)2)][Orn(CH(NH2)2)]CMYG-OH; disulfide 3-13),IC50,"protein: Insulin-like growth factor IB(IGF-I), PDB entry 1pmx",7.2 µM (active)
CC[C@@H]1C(=O)N(C)c2cnc(-n3ccnc3-c3ccccc3)nc2N1C1CC=CC1,IC50,"protein: Serine/threonine-protein kinase PLK2 (C83S, V87T, A119S, A216S, C259A, C291S, L335T mutation), PDB entry 4i6f",0.005 µM (active)
CC[C@@H]1C(=O)N(C)c2cnc(-n3ccnc3-c3cscn3)nc2N1C1CCCC1,IC50,"protein: Serine/threonine-protein kinase PLK2 (C83S, V87T, A119S, A216S, C259A, C291S, L335T mutation), PDB entry 4i6h",0.005 µM (active)
"CC[C@H](C)C/C=C/C(=O)N[C@@H](Cc1cc(F)cc(F)c1)C(=O)N[C@@H]1C(=O)N2CCC[C@H]2C(=O)N2CC[C@H](C)C[C@H]2C(=O)N[C@@H](C)C(=O)N2CCC[C@H]2C(=O)O[C@@H]1C (X1-[Phe(3,5-F2)]TP[Pip(4S-Me)]AP; ester 2-C)",IC50,"protein: ATP-dependent Clp protease proteolytic subunit 1 ClpP1, PDB entry 4u0g",5.1 µM (active)
Oc1ccc(-n2ccnc2)cc1,IC50,"protein: Polymerase PA, PDB entry 4m5r",1000 µM (active)
c1cc2nc(N[C@H]3CCCNC3)c3cc[nH]c3n2n1,IC50,"protein: MAP kinase-activated protein kinase 2, PDB entry 3wi6",4.7 µM (active)
O=C(O)c1ccc2occc2c1,IC50,"protein: Dengue virus 3 non-structural protein 5, PDB entry 4ctj",3120 µM (active)
N[C@@H](CCNC(=O)N1CCn2c(ccc2C(F)(F)F)C1)Cc1cc(F)c(F)cc1F,IC50,"protein: Dipeptidyl peptidase 4, DPP4, PDB entry 4j3j",0.031 µM (active)
COc1ccc(Cl)cc1NCC(=O)NC1CCC(n2c(=O)[nH]c3ccccc32)CC1 (stereo unspecified),IC50,"protein: Tankyrase-1, PDB entry 4k4e",0.024 µM (active)
COc1nc2c(cc1-c1c(C)noc1C)ncc1[nH]c(=O)n(-c3ccccc3OC(F)(F)F)c12,IC50,"protein: BROMODOMAIN-CONTAINING PROTEIN 4, PDB entry 4bw4",0.63 µM (active)
C/C(=N\O)c1ccc(O)cc1O,IC50,"protein: SERINE/THREONINE-PROTEIN KINASE CHK2, PDB entry 4bdb",85.6 µM (active)
COc1ccc(C[C@H](NC(=O)[C@H](C)NC(=O)CN2CCOCC2)C(=O)N[C@@H](CC2CCCCC2)[C@@H](O)[C@H](C)CO)cc1,IC50,"protein: yCP, PDB entry 4qlq",0.0066 µM (active)
COc1ccc(C[C@H](NC(=O)[C@@H](C)NC(=O)CN2CCOCC2)C(=O)N[C@@H](CC2CCCCC2)[C@@H](O)[C@H](C)CO)cc1,IC50,"protein: yCP, PDB entry 4qls",0.036 µM (active)
O=C(COc1ccccc1[P+](O)(O)O)NC1CCCC1,IC50,"protein: 14-3-3 protein sigma, PDB entry 4dhn",128 µM (active)
O=C(COc1ccccc1[P+](O)(O)O)NC1CCCCC1,IC50,"protein: 14-3-3 protein sigma, PDB entry 4dht",15 µM (active)
O=C(CS)NCCCCCC(=O)Nc1ccccc1,IC50,"protein: Schistosoma mansoni histone deacetylase 8, HDAC8, PDB entry 4cqf",50 µM (active)
C[C@@H](O)[C@H](NC(=O)Cc1cc(Cl)cc(Cl)c1)C(=O)NCC(=O)NCC=N,IC50,"protein: Protease AVP8, PDB entry 4piq",0.08 µM (active)
